# From PubChem BioAssay (NCI)
# The panel holds about 79,000 compounds, 15% with a hit somewhere; the sample as a whole holds those more often. A number with no mark means an inactive call. The source made the active and inactive calls. Cut-off read from the data, not from the text of the source: active = growth inhibition above about 70%; inactive = the rest.
# Experiments:
# [1] = NCI Yeast Anticancer Drug Screen. Data for the rad52 strain (AID 147);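 note: 0% = growth of vehicle-treated control cultures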; conditions: S. cerevisiae rad52 mutant growth inhibition, hits give high values
# How it was run: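 Measured: yeast growth inhibition. System: strain with a defined DNA damage repair alteration. Reference: vehicle-treated control cultures.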
# [2] = NCI Yeast Anticancer Drug Screen. Data for the wt1 strain (AID 149);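 note: 0% = growth of vehicle-treated wt1 cultures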; conditions: S. cerevisiae wt1 strain (SPY 50644) growth inhibition, hits give high values
# How it was run: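 Growth inhibition read against vehicle controls after compound exposure of the wt1 yeast strain.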
# [3] = NCI Yeast Anticancer Drug Screen. Data for the rad50EPP+ strain (AID 151);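 note: 0% = growth of vehicle-treated control cultures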; conditions: S. cerevisiae rad50 mutant strain, hits give high values
# How it was run: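 One strain with a rad50 alteration (rad50EPP+) was compound-treated, its growth then compared to that of vehicle controls.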
# [4] = NCI Yeast Anticancer Drug Screen. Data for the mgt1 strain (AID 153); conditions: S. cerevisiae mgt1 mutant growth inhibition, hits give high values
# How it was run: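 After exposure of the mgt1 yeast mutant to compound, growth was measured and reported as inhibition compared with vehicle controls.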
# [5] = NCI Yeast Anticancer Drug Screen. Data for the rad50 strain (AID 155);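 note: 0% = growth of vehicle-only cultures of the same strain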; conditions: S. cerevisiae rad50 strain growth inhibition, hits give high values
# How it was run: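 Readout: growth inhibition relative to vehicle-treated cultures. Compound exposure was carried out in a genetically defined yeast strain deficient in DNA damage repair.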
# [6] = NCI Yeast Anticancer Drug Screen. Data for the mec2-1 strain (AID 157); conditions: S. cerevisiae mec2-1 strain, hits give high values
# How it was run: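 Test agents were screened against the mec2-1 yeast strain, with defined DNA repair or cell cycle alteration. Growth was scored as inhibition against vehicle-only controls.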
# [7] = NCI Yeast Anticancer Drug Screen. Data for the rad14 strain (AID 159);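 note: 0% = growth of vehicle-treated control cultures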; conditions: S. cerevisiae rad14 strain growth inhibition, hits give high values
# How it was run: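 Growth inhibition vs vehicle controls; genetically altered yeast strain (DNA damage repair defect) treated with test compounds.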
# [8] = NCI Yeast Anticancer Drug Screen. Data for the sgs1 mgt1 strain (AID 161);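 note: 0% = growth of cultures given vehicle only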; conditions: S. cerevisiae sgs1 mgt1 strain, hits give high values
# How it was run: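 Test agents were incubated with a DNA-repair-mutant yeast strain. Growth was then read and compared against vehicle-treated controls.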
# [9] = NCI Yeast Anticancer Drug Screen. Data for the CLN2oe strain (AID 163);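 note: 0% = growth of vehicle-only control cultures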; conditions: S. cerevisiae CLN2oe strain, hits give high values
# How it was run: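 Here, growth inhibition in a cell-cycle-altered yeast strain after compound exposure was quantified against vehicle control growth.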
# [10] = NCI Yeast Anticancer Drug Screen. Data for the cln2 rad14 strain (AID 165);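 note: 0% = growth equal to vehicle treated cultures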; conditions: S. cerevisiae cln2 rad14 strain, hits give high values
# How it was run: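 Growth of compound-exposed yeast (cln2 rad14 genotype) measured and expressed as inhibition relative to vehicle.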
# [11] = NCI Yeast Anticancer Drug Screen. Data for the bub3 strain (AID 167); conditions: S. cerevisiae bub3 mutant strain, hits give high values
# How it was run: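 Readout: yeast growth inhibition, expressed relative to vehicle-only wells. The test organism is a mutant strain from a panel with lesions in DNA repair or checkpoint genes.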
# [12] = NCI Yeast Anticancer Drug Screen. Data for the wt2 strain (AID 169);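 note: 0% = growth of vehicle-treated yeast cultures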; conditions: S. cerevisiae wt2 strain growth inhibition, hits give high values
# How it was run: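 Genetically defined yeast strains from a DNA-repair/cell-cycle panel were used. Compound-exposed yeast growth was measured, and the inhibition was calculated relative to vehicle treatment.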
# [13] = NCI Yeast Anticancer Drug Screen. Data for the mlh1 strain (AID 171);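 note: 0% = growth of vehicle-treated control cultures of the same strain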; conditions: S. cerevisiae mlh1 strain growth inhibition, hits give high values
# How it was run: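 Here the genetically defined yeast mutant is grown with each compound, and the extent to which its growth falls below that of vehicle-exposed cells is reported.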
# [14] = NCI Yeast Anticancer Drug Screen. Data for the sgs1 strain (AID 173);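 note: 0% = growth of vehicle-only control cultures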; conditions: S. cerevisiae sgs1 mutant, hits give high values
# How it was run: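 Relative growth inhibition, referenced to vehicle, was determined in a yeast strain with a defined alteration affecting DNA damage repair or cell cycle control after compound exposure.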
# [15] = NCI Yeast Anticancer Drug Screen. Data for the mlh1 rad18 strain (AID 175); conditions: S. cerevisiae mlh1 rad18 strain growth inhibition, hits give high values
# How it was run: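 In this whole-cell yeast screen, a strain with altered DNA damage repair is challenged with compound, and its growth is measured against matched vehicle-treated controls.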
# [16] = NCI Yeast Anticancer Drug Screen. Data for the rad18 strain (AID 177); conditions: S. cerevisiae rad18 mutant growth inhibition, hits give high values
# How it was run: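 Screen uses a yeast strain with a defined lesion in DNA damage repair; compound effect is read as loss of growth compared to untreated vehicle cultures.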
# [17] = at 5.0 µM (retest, dose inferred, filed as 0.5)
# [18] = at 50.0 µM (retest, dose inferred, filed as 5.0)
smiles,measurement,setting,value
CNC(=O)OCc1c(COC(=O)NC)c(-c2ccc(Cl)c(Cl)c2)n2c1CCC2,growth inhibition,[1]; at 1.2 µM,-21%
same,growth inhibition,[1]; at 3.7 µM,-27%
same,growth inhibition,[1]; at 11.0 µM,-14%
same,growth inhibition,[1]; at 33.0 µM,77% (active)
same,growth inhibition,[1]; at 100.0 µM,97% (active)
same,growth inhibition,[2]; at 1.2 µM,-53%
same,growth inhibition,[2]; at 3.7 µM,-56%
same,growth inhibition,[2]; at 11.0 µM,-48%
same,growth inhibition,[2]; at 33.0 µM,71% (active)
same,growth inhibition,[2]; at 100.0 µM,98% (active)
same,growth inhibition,[3]; at 1.2 µM,-19%
same,growth inhibition,[3]; at 3.7 µM,-21%
same,growth inhibition,[3]; at 11.0 µM,-31%
same,growth inhibition,[3]; at 33.0 µM,-28%
same,growth inhibition,[3]; at 100.0 µM,4%
same,growth inhibition,[4]; at 1.2 µM,-66%
same,growth inhibition,[4]; at 3.7 µM,-73%
same,growth inhibition,[4]; at 11.0 µM,-69%
same,growth inhibition,[4]; at 33.0 µM,95% (active)
same,growth inhibition,[4]; at 100.0 µM,98% (active)
same,growth inhibition,[5]; at 1.2 µM,-51%
same,growth inhibition,[5]; at 3.7 µM,-51%
same,growth inhibition,[5]; [17],17%
same,growth inhibition,[5]; at 11.0 µM,-37%
same,growth inhibition,[5]; at 33.0 µM,87% (active)
same,growth inhibition,[5]; [18],98% (active)
same,growth inhibition,[5]; at 50.0 µM,84.9% (active)
same,growth inhibition,[5]; at 100.0 µM,97% (active)
same,growth inhibition,[6]; at 1.2 µM,-74%
same,growth inhibition,[6]; at 3.7 µM,-47%
same,growth inhibition,[6]; [17],-5%
same,growth inhibition,[6]; at 11.0 µM,-32%
same,growth inhibition,[6]; at 33.0 µM,85% (active)
same,growth inhibition,[6]; [18],98% (active)
same,growth inhibition,[6]; at 50.0 µM,87.5% (active)
same,growth inhibition,[6]; at 100.0 µM,98% (active)
same,growth inhibition,[7]; at 1.2 µM,-34%
same,growth inhibition,[7]; at 3.7 µM,-36%
same,growth inhibition,[7]; at 11.0 µM,-31%
same,growth inhibition,[7]; at 33.0 µM,98% (active)
same,growth inhibition,[7]; at 100.0 µM,98% (active)
same,growth inhibition,[8]; [17],32%
same,growth inhibition,[8]; [18],99% (active)
same,growth inhibition,[8]; at 50.0 µM,78.5% (active)
same,growth inhibition,[9]; at 1.2 µM,-4%
same,growth inhibition,[9]; at 3.7 µM,-13%
same,growth inhibition,[9]; at 11.0 µM,-13%
same,growth inhibition,[9]; at 33.0 µM,65%
same,growth inhibition,[9]; at 100.0 µM,98% (active)
same,growth inhibition,[10]; [17],38%
same,growth inhibition,[10]; [18],99% (active)
same,growth inhibition,[10]; at 50.0 µM,86.9% (active)
same,growth inhibition,[11]; at 1.2 µM,-58%
same,growth inhibition,[11]; at 3.7 µM,-61%
same,growth inhibition,[11]; [17],52%
same,growth inhibition,[11]; at 11.0 µM,-35%
same,growth inhibition,[11]; at 33.0 µM,93% (active)
same,growth inhibition,[11]; [18],99% (active)
same,growth inhibition,[11]; at 50.0 µM,55.6%
same,growth inhibition,[11]; at 100.0 µM,97% (active)
same,growth inhibition,[12]; at 1.2 µM,-14%
same,growth inhibition,[12]; at 3.7 µM,-14%
same,growth inhibition,[12]; at 11.0 µM,-14%
same,growth inhibition,[12]; at 33.0 µM,62%
same,growth inhibition,[12]; at 100.0 µM,97% (active)
same,growth inhibition,[13]; at 1.2 µM,-94%
same,growth inhibition,[13]; at 3.7 µM,-90%
same,growth inhibition,[13]; at 11.0 µM,-81%
same,growth inhibition,[13]; at 33.0 µM,98% (active)
same,growth inhibition,[13]; at 100.0 µM,97% (active)
same,growth inhibition,[14]; at 1.2 µM,-11%
same,growth inhibition,[14]; at 3.7 µM,-20%
same,growth inhibition,[14]; at 11.0 µM,-29%
same,growth inhibition,[14]; at 33.0 µM,88% (active)
same,growth inhibition,[14]; at 100.0 µM,97% (active)
same,growth inhibition,[15]; [17],5%
same,growth inhibition,[15]; [18],97% (active)
same,growth inhibition,[15]; at 50.0 µM,91.2% (active)
same,growth inhibition,[16]; at 1.2 µM,-39%
same,growth inhibition,[16]; at 3.7 µM,-46%
same,growth inhibition,[16]; at 11.0 µM,-32%
same,growth inhibition,[16]; at 33.0 µM,94% (active)
same,growth inhibition,[16]; at 100.0 µM,97% (active)
O=C(OCC=C1CCCC1)c1cc([N+](=O)[O-])cc([N+](=O)[O-])c1,growth inhibition,[1]; at 1.2 µM,-1%
same,growth inhibition,[1]; at 3.7 µM,2%
same,growth inhibition,[1]; at 11.0 µM,21%
same,growth inhibition,[1]; at 33.0 µM,85% (active)
same,growth inhibition,[1]; at 100.0 µM,96% (active)
same,growth inhibition,[2]; at 1.2 µM,-6%
same,growth inhibition,[2]; at 3.7 µM,-1%
same,growth inhibition,[2]; at 11.0 µM,10%
same,growth inhibition,[2]; at 33.0 µM,86% (active)
same,growth inhibition,[2]; at 100.0 µM,98% (active)
same,growth inhibition,[3]; at 1.2 µM,3%
same,growth inhibition,[3]; at 3.7 µM,16%
same,growth inhibition,[3]; at 11.0 µM,53%
same,growth inhibition,[3]; at 33.0 µM,87% (active)
same,growth inhibition,[3]; at 100.0 µM,92% (active)
same,growth inhibition,[4]; at 1.2 µM,-1%
same,growth inhibition,[4]; at 3.7 µM,-1%
same,growth inhibition,[4]; at 11.0 µM,16%
same,growth inhibition,[4]; at 33.0 µM,95% (active)
same,growth inhibition,[4]; at 100.0 µM,98% (active)
same,growth inhibition,[5]; at 1.2 µM,0%
same,growth inhibition,[5]; at 3.7 µM,4%
same,growth inhibition,[5]; [17],11%
same,growth inhibition,[5]; at 11.0 µM,18%
same,growth inhibition,[5]; at 33.0 µM,86% (active)
same,growth inhibition,[5]; [18],57%
same,growth inhibition,[5]; at 50.0 µM,4.3%
same,growth inhibition,[5]; at 100.0 µM,96% (active)
same,growth inhibition,[6]; at 1.2 µM,-3%
same,growth inhibition,[6]; at 3.7 µM,-2%
same,growth inhibition,[6]; [17],3%
same,growth inhibition,[6]; at 11.0 µM,13%
same,growth inhibition,[6]; at 33.0 µM,89% (active)
same,growth inhibition,[6]; [18],48%
same,growth inhibition,[6]; at 50.0 µM,-14.6%
same,growth inhibition,[6]; at 100.0 µM,98% (active)
same,growth inhibition,[7]; at 1.2 µM,-2%
same,growth inhibition,[7]; at 3.7 µM,1%
same,growth inhibition,[7]; at 11.0 µM,12%
same,growth inhibition,[7]; at 33.0 µM,71% (active)
same,growth inhibition,[7]; at 100.0 µM,97% (active)
same,growth inhibition,[8]; [17],-2%
same,growth inhibition,[8]; [18],81% (active)
same,growth inhibition,[8]; at 50.0 µM,2.55%
same,growth inhibition,[9]; at 1.2 µM,-6%
same,growth inhibition,[9]; at 3.7 µM,1%
same,growth inhibition,[9]; at 11.0 µM,9%
same,growth inhibition,[9]; at 33.0 µM,60%
same,growth inhibition,[9]; at 100.0 µM,96% (active)
same,growth inhibition,[10]; [17],-24%
same,growth inhibition,[10]; [18],4%
same,growth inhibition,[10]; at 50.0 µM,-6.45%
same,growth inhibition,[11]; at 1.2 µM,-6%
same,growth inhibition,[11]; at 3.7 µM,-6%
same,growth inhibition,[11]; [17],-21%
same,growth inhibition,[11]; at 11.0 µM,-1%
same,growth inhibition,[11]; at 33.0 µM,61%
same,growth inhibition,[11]; [18],70% (active)
same,growth inhibition,[11]; at 50.0 µM,5.55%
same,growth inhibition,[11]; at 100.0 µM,96% (active)
same,growth inhibition,[12]; at 1.2 µM,-3%
same,growth inhibition,[12]; at 3.7 µM,-3%
same,growth inhibition,[12]; at 11.0 µM,16%
same,growth inhibition,[12]; at 33.0 µM,97% (active)
same,growth inhibition,[12]; at 100.0 µM,98% (active)
same,growth inhibition,[13]; at 1.2 µM,-2%
same,growth inhibition,[13]; at 3.7 µM,4%
same,growth inhibition,[13]; at 11.0 µM,22%
same,growth inhibition,[13]; at 33.0 µM,94% (active)
same,growth inhibition,[13]; at 100.0 µM,98% (active)
same,growth inhibition,[14]; at 1.2 µM,-1%
same,growth inhibition,[14]; at 3.7 µM,4%
same,growth inhibition,[14]; at 11.0 µM,26%
same,growth inhibition,[14]; at 33.0 µM,97% (active)
same,growth inhibition,[14]; at 100.0 µM,99% (active)
